Laboratory results reported in the supplement of paper PMC11482750.
± gives the standard deviation of the averaged measurements.

compound: CCC1CCC(=O)O1 [γ-hexalactone]; assay: control-subtracted net OSN firing rate; higher = stronger neuronal activation; conditions: odorant dilution (vol/vol): 1/100
Procedure: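 Single sensillum recordings from olfactory sensory neurons. The neurons sit in the maxillary palp or antennal sensilla of D. melanogaster (wild type, mutants, or at1 empty-neuron lines expressing Or42a homologs or the A181D S307P mutant) and of four Scaptomyza species. Each odorant was given as a 1 s pulse from 20 µl loaded on filter paper at 1:100 vol/vol, diluted in mineral oil (γ-hexalactone in DMSO). Spikes were counted in a 0.5 s window starting 0.2 s after onset, background was subtracted, the count was doubled, and the mean solvent-control response was subtracted.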

Target	control-subtracted net OSN firing rate
Canton-S pb2a	-7.5 ± 12 spikes/s
Canton-S ab4b	-4 ± 5.3 spikes/s
Canton-S ab10a	-0.4 ± 7.9 spikes/s
Canton-S ab3b	-0.909 ± 7.1 spikes/s
Canton-S pb3a	-1.14 ± 8.2 spikes/s
Canton-S at4c	-6 ± 5.2 spikes/s
Canton-S at1	-2 ± 5.5 spikes/s
Or67dGal4; UAS-SflaOr42a3 at1	48.8 ± 19 spikes/s
